Measured values published in PubChem BioAssay (NCI).
About 79,000 compounds went through this panel and 15% of them were active in at least one assay; those are over-represented in the sample as a whole. Active and inactive are the calls of the source. Cut-off read from the data, not from the text of the source: active = growth inhibition above about 70%; inactive = the rest.

What was measured:
[1] = NCI Yeast Anticancer Drug Screen. Data for the sgs1 strain (AID 173);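 note: 0% = growth of vehicle-only control cultures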; conditions: S. cerevisiae sgs1 mutant, hits give high values
In short: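 Strain with an altered DNA repair or cell cycle pathway exposed to compound. Growth then measured. Value = inhibition versus vehicle control.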

[2] = NCI Yeast Anticancer Drug Screen. Data for the mlh1 rad18 strain (AID 175); conditions: S. cerevisiae mlh1 rad18 strain growth inhibition, hits give high values
In short: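 A repair-deficient yeast strain is exposed to test compound, and growth is scored relative to vehicle-treated controls.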

[3] = NCI Yeast Anticancer Drug Screen. Data for the rad18 strain (AID 177); conditions: S. cerevisiae rad18 mutant growth inhibition, hits give high values
In short: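 DNA-repair-defective yeast; compound treatment; growth inhibition scored against vehicle.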

[4] = NCI Yeast Anticancer Drug Screen. Data for the wt1 strain (AID 149);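 note: 0% = growth of vehicle-treated wt1 cultures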; conditions: S. cerevisiae wt1 strain (SPY 50644) growth inhibition, hits give high values
In short: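 Yeast wt1 strain exposed to compounds; growth inhibition measured relative to vehicle-treated controls.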

[5] = NCI Yeast Anticancer Drug Screen. Data for the rad50EPP+ strain (AID 151);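 note: 0% = growth of vehicle-treated control cultures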; conditions: S. cerevisiae rad50 mutant strain, hits give high values
In short: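 Measured: growth inhibition of rad50EPP+ yeast. Reference: vehicle-treated controls. Screen uses strains with defined genetic alterations in DNA damage repair or cell cycle control.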

[6] = NCI Yeast Anticancer Drug Screen. Data for the mgt1 strain (AID 153); conditions: S. cerevisiae mgt1 mutant growth inhibition, hits give high values
In short: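 Compounds were applied to mgt1 mutant yeast, and growth was then compared against vehicle-treated control cultures to give percent inhibition.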

[7] = NCI Yeast Anticancer Drug Screen. Data for the mec2-1 strain (AID 157); conditions: S. cerevisiae mec2-1 strain, hits give high values
In short: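 Compounds were applied to mec2-1 yeast cells. Their growth was then compared with that of vehicle-treated cultures to give growth inhibition.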

[8] = NCI Yeast Anticancer Drug Screen. Data for the rad14 strain (AID 159);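 note: 0% = growth of vehicle-treated control cultures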; conditions: S. cerevisiae rad14 strain growth inhibition, hits give high values
In short: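 Yeast cells carrying a defined DNA-repair defect were exposed to compounds, and growth inhibition was calculated relative to vehicle-treated control cultures.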

[9] = NCI Yeast Anticancer Drug Screen. Data for the sgs1 mgt1 strain (AID 161);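 note: 0% = growth of cultures given vehicle only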; conditions: S. cerevisiae sgs1 mgt1 strain, hits give high values
In short: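 Growth of a repair-deficient yeast mutant was monitored after compound treatment and expressed as inhibition relative to vehicle-treated cultures.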

[10] = NCI Yeast Anticancer Drug Screen. Data for the CLN2oe strain (AID 163);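 note: 0% = growth of vehicle-only control cultures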; conditions: S. cerevisiae CLN2oe strain, hits give high values
In short: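 Cells of an engineered yeast line with disturbed cell-cycle regulation are treated with compound. Inhibition of growth is then calculated relative to the vehicle-treated reference.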

[11] = NCI Yeast Anticancer Drug Screen. Data for the cln2 rad14 strain (AID 165);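 note: 0% = growth equal to vehicle treated cultures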; conditions: S. cerevisiae cln2 rad14 strain, hits give high values
In short: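 Strain: cln2 rad14 yeast, altered in cell cycle control and DNA damage repair. Read-out: growth inhibition vs vehicle.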

[12] = NCI Yeast Anticancer Drug Screen. Data for the bub3 strain (AID 167); conditions: S. cerevisiae bub3 mutant strain, hits give high values
In short: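 Compounds were applied to a genetically altered yeast strain carrying a cell-cycle control defect. Growth inhibition was scored against vehicle-treated controls.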

[13] = NCI Yeast Anticancer Drug Screen. Data for the wt2 strain (AID 169);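 note: 0% = growth of vehicle-treated yeast cultures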; conditions: S. cerevisiae wt2 strain growth inhibition, hits give high values
In short: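 Growth of compound-treated yeast is measured and expressed as inhibition relative to vehicle-only controls.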

[14] = NCI Yeast Anticancer Drug Screen. Data for the mlh1 strain (AID 171);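 note: 0% = growth of vehicle-treated control cultures of the same strain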; conditions: S. cerevisiae mlh1 strain growth inhibition, hits give high values
In short: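 Test agents were incubated with yeast bearing a defined DNA damage repair or cell cycle control alteration; values are growth inhibition normalised to vehicle-treated cultures.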

[15] = NCI Yeast Anticancer Drug Screen. Data for the rad50 strain (AID 155);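 note: 0% = growth of vehicle-only cultures of the same strain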; conditions: S. cerevisiae rad50 strain growth inhibition, hits give high values
In short: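 Yeast carrying a defined DNA repair defect were exposed to test compounds, and growth was compared with vehicle-treated controls to give percent inhibition.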

[16] = at 5.0 µM (retest, dose inferred, filed as 0.5)
[17] = at 50.0 µM (retest, dose inferred, filed as 5.0)

Measured: growth inhibition

CC1=NN(C(=O)CC(=O)N(C(=O)c2ccccc2)c2ccc(Cl)cc2)C(=O)C1N=Nc1ccc([N+](=O)[O-])cc1 (stereo not drawn)
active: [2]; [17] 75% | [2]; at 50.0 µM 81% | [3]; at 33.0 µM 85% | [3]; at 100.0 µM 84%
inactive: [1]; at 1.2 µM 0% | [1]; at 3.7 µM 14% | [1]; at 11.0 µM 46% | [1]; at 33.0 µM 68% | [1]; at 100.0 µM 69% | [2]; [16] 24% | [3]; at 1.2 µM 4% | [3]; at 3.7 µM 11% | [3]; at 11.0 µM 62%

COc1cc(C(C)C(C(=O)O)C(=O)C(=O)O)cc(OC)c1OC (stereo not drawn)
inactive: [4]; at 1.2 µM 0% | [4]; at 3.7 µM 2% | [4]; at 11.0 µM 3% | [4]; at 33.0 µM 4% | [4]; at 100.0 µM 5% | [5]; at 1.2 µM -3% | [5]; at 3.7 µM -7% | [5]; at 11.0 µM -4% | [5]; at 33.0 µM -8% | [5]; at 100.0 µM 1% | [6]; at 1.2 µM 1% | [6]; at 3.7 µM 2% | [6]; at 11.0 µM 2% | [6]; at 33.0 µM 1% | [6]; at 100.0 µM 21% | [7]; at 1.2 µM -5% | [7]; at 3.7 µM -3% | [7]; [16] 7% | [7]; at 11.0 µM -3% | [7]; at 33.0 µM -2% | [7]; [17] -4% | [7]; at 50.0 µM 9.9% | [7]; at 100.0 µM 0% | [8]; at 1.2 µM -1% | [8]; at 3.7 µM -2% | [8]; at 11.0 µM 2% | [8]; at 33.0 µM 3% | [8]; at 100.0 µM 5% | [9]; [16] -5% | [9]; [17] 2% | [9]; at 50.0 µM -3.75% | [10]; at 1.2 µM 2% | [10]; at 3.7 µM 5% | [10]; at 11.0 µM 4% | [10]; at 33.0 µM 5% | [10]; at 100.0 µM 7% | [11]; [16] 10% | [11]; at 50.0 µM -22.4% | [12]; at 1.2 µM 1% | [12]; at 3.7 µM -1% | [12]; [16] 4% | [12]; at 11.0 µM -6% | [12]; at 33.0 µM -3% | [12]; [17] 11% | [12]; at 50.0 µM 44.6% | [12]; at 100.0 µM -2% | [13]; at 1.2 µM 1% | [13]; at 3.7 µM 0% | [13]; at 11.0 µM 2% | [13]; at 33.0 µM -1% | [13]; at 100.0 µM 2% | [14]; at 1.2 µM 0% | [14]; at 3.7 µM 0% | [14]; at 11.0 µM 2% | [14]; at 33.0 µM 3% | [14]; at 100.0 µM 6% | [1]; at 1.2 µM -1% | [1]; at 3.7 µM -1% | [1]; at 11.0 µM 0% | [1]; at 33.0 µM 2% | [1]; at 100.0 µM 6% | [2]; [16] -3% | [2]; [17] 41% | [2]; at 50.0 µM 44.9% | [3]; at 1.2 µM -5% | [3]; at 3.7 µM -2% | [3]; at 11.0 µM -4% | [3]; at 33.0 µM 1% | [3]; at 100.0 µM 9%
active: [11]; [17] 76%

[Cl][Pt+2][Cl].[NH-]CC1(C[NH-])CCCCC1
inactive: [4]; at 1.2 µM -67% | [4]; at 3.7 µM -17% | [6]; at 1.2 µM -44% | [6]; at 3.7 µM 12% | [15]; at 1.2 µM -63% | [15]; at 3.7 µM -37% | [15]; [16] 26% | [7]; at 1.2 µM -67% | [7]; at 3.7 µM -19% | [7]; [16] 21% | [8]; at 1.2 µM -29% | [8]; at 3.7 µM 6% | [9]; [16] 53% | [10]; at 1.2 µM -5% | [10]; at 3.7 µM 14% | [10]; at 11.0 µM 62% | [12]; at 1.2 µM -42% | [12]; at 3.7 µM 23% | [12]; [16] 45% | [13]; at 1.2 µM -23% | [13]; at 3.7 µM 28% | [14]; at 1.2 µM -68% | [14]; at 3.7 µM -2% | [1]; at 1.2 µM -14% | [1]; at 3.7 µM 11% | [2]; [16] 3% | [3]; at 1.2 µM -24% | [3]; at 3.7 µM -6%
active: [4]; at 11.0 µM 99% | [4]; at 33.0 µM 99% | [4]; at 100.0 µM 98% | [6]; at 11.0 µM 98% | [6]; at 33.0 µM 99% | [6]; at 100.0 µM 98% | [15]; at 11.0 µM 86% | [15]; at 33.0 µM 98% | [15]; [17] 100% | [15]; at 50.0 µM 91.1% | [15]; at 100.0 µM 98% | [7]; at 11.0 µM 98% | [7]; at 33.0 µM 99% | [7]; [17] 100% | [7]; at 50.0 µM 91.9% | [7]; at 100.0 µM 98% | [8]; at 11.0 µM 96% | [8]; at 33.0 µM 98% | [8]; at 100.0 µM 98% | [9]; [17] 100% | [9]; at 50.0 µM 92.7% | [10]; at 33.0 µM 98% | [10]; at 100.0 µM 98% | [12]; at 11.0 µM 97% | [12]; at 33.0 µM 99% | [12]; [17] 100% | [12]; at 50.0 µM 91.7% | [12]; at 100.0 µM 98% | [13]; at 11.0 µM 90% | [13]; at 33.0 µM 99% | [13]; at 100.0 µM 99% | [14]; at 11.0 µM 97% | [14]; at 33.0 µM 98% | [14]; at 100.0 µM 97% | [1]; at 11.0 µM 83% | [1]; at 33.0 µM 98% | [1]; at 100.0 µM 97% | [2]; [17] 99% | [2]; at 50.0 µM 88.8% | [3]; at 11.0 µM 89% | [3]; at 33.0 µM 97% | [3]; at 100.0 µM 96%
